Measured values: PubChem BioAssay
Active and inactive are the calls of the source.

How the values were obtained:
[1] = anti-His antibody binders, primary screen, artefact control for SMM control protein annotation, biochemical, small-molecule microarray, 635 nm fluorescence (AID 1128); details: anti-His Alexa647 antibody binding, higher = more signal;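 further: score merges feature fluorescence with signal-to-noise for each printed compound spot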
[2] = tested on: Human papillomavirus type 1a E7 protein (residues 1-88); assay: HPV1a E7 small-molecule binders, primary screen, biochemical, small-molecule microarray, residues 1-88, 635 nm (AID 1129); details: small-molecule microarray binding, fluorescence 635 nm; higher = more signal
[3] = biological target: Focal adhesion kinase 1 (Homo sapiens) (UniProt Q05397); assay: small-molecule microarray binders of FAK, primary screen, biochemical, 635/667 nm fluorescence, BSA, DTT (AID 1130); details: PTK2 binding, 635 nm fluorescence, higher = more signal;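 further: composite of spot emission at 667 nm and signal to noise over triplicate slides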
Chain of Focal adhesion kinase 1 (Homo sapiens) (Q05397 whole entry, looked up): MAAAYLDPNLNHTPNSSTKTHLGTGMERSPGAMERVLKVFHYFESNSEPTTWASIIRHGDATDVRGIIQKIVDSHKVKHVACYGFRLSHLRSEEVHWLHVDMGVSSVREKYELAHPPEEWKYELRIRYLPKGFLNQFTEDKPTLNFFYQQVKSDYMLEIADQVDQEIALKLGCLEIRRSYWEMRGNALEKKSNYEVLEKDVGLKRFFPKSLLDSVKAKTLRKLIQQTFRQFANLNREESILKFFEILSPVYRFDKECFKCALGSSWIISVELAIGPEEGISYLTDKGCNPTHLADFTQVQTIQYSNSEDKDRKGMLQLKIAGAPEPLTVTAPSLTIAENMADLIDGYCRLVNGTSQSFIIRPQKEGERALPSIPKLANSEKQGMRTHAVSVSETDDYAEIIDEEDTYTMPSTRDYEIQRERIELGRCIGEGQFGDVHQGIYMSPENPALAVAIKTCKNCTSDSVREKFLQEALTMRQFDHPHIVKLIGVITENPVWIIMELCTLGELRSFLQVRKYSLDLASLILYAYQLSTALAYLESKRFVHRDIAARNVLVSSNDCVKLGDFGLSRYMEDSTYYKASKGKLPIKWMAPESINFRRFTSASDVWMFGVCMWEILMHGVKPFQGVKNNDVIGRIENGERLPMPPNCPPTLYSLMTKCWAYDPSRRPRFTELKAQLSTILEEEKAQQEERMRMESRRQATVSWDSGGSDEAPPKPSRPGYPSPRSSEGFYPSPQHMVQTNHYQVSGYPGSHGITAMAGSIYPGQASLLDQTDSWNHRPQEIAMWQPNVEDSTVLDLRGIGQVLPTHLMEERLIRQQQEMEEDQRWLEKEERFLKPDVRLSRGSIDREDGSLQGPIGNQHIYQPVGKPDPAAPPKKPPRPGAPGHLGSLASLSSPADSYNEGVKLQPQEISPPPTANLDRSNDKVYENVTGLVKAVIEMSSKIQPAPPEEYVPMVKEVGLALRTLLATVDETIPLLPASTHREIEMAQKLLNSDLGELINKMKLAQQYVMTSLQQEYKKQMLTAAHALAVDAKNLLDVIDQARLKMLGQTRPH

[4] = tested on: Fibrinogen (Alexa647-labelled); assay: fibrinogen binders on compound microarrays, profiling panel, artefact control for SMM control-protein annotation, biochemical, small-molecule microarray, 635/667 nm fluorescence (AID 1131); details: fibrinogen-A647 binding fluorescence, higher = more signal;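 further: z-score merges 667 nm fluorescence with per-spot signal-to-noise over triplicate slides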
[5] = biological target: Follistatin (Homo sapiens) (UniProt P19883); assay: follistatin binders on small-molecule microarrays, primary screen, biochemical, small-molecule microarray, 635/667 nm fluorescence (AID 1132); details: FST binding, 635 nm fluorescence, higher = more signal
Chain of Follistatin (Homo sapiens) (P19883 whole entry, looked up): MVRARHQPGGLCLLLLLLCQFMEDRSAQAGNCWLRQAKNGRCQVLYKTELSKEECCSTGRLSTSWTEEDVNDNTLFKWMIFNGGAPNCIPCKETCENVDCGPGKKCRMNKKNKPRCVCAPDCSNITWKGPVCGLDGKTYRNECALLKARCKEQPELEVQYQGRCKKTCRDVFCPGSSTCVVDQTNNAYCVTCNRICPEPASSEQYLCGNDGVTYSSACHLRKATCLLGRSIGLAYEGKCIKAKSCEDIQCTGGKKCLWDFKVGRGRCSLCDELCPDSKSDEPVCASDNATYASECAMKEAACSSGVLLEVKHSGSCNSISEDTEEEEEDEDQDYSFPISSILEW

[6] = biological target: Fibroblast growth factor 2 (Homo sapiens) (UniProt P09038); assay: FGF2 binders on small-molecule microarrays, primary screen, biochemical, small-molecule microarray, 635/667 nm fluorescence (AID 1133); details: small-molecule microarray binding, FGF2, fluorescence 635/667; higher = more signal
Chain of Fibroblast growth factor 2 (Homo sapiens) (P09038 whole entry, looked up): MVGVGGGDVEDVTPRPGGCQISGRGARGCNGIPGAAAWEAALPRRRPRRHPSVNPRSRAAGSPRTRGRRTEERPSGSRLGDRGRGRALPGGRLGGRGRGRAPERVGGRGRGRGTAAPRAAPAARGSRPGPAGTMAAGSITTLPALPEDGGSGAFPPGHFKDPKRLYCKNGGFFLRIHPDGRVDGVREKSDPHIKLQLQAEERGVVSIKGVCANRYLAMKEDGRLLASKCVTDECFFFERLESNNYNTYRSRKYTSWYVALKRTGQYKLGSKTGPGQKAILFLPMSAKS

[7] = mitochondrial membrane potential change in A549 cells, profiling panel, cell-based, JC-1 fluorescence, basal, 24 h, 100 nL (AID 1138); details: higher = more signal;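 further: A549 lung adenocarcinoma cells under basal conditions with no added stimulus; test concentration not given here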
[8] = tested on: Lefty1; assay: Lefty1 binders on small-molecule microarrays, primary screen, biochemical, small-molecule microarray, 635/667 nm fluorescence (AID 1139); details: small-molecule microarray binding, fluorescence 635/667; higher = more signal
[9] = tested on: wheat germ agglutinin (Triticum aestivum), Alexa647-labelled; assay: wheat germ agglutinin binders on compound microarrays, profiling panel, artefact control for SMM control-protein annotation, biochemical, small-molecule microarray, 635/667 nm fluorescence (AID 1140); details: WGA-A647 binding, 635 nm fluorescence, higher = more signal;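 further: score merges 667 nm feature emission with signal to noise over triplicate slides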
[10] = biological target: Luciferin 4-monooxygenase (Photinus pyralis) (UniProt P08659); assay: firefly luciferase enzyme inhibitors, primary screen, biochemical, luminescence, purified enzyme, 2006 set (AID 1141); details: SteadyGlo luminescence, 30 min, higher = more signal, called active from +8 up or from −8 down;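 further: cell-free assay with purified firefly luciferase at 100 ng per well in PBS; test concentration not given here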
Chain of Luciferin 4-monooxygenase (Photinus pyralis) (P08659 whole entry, looked up): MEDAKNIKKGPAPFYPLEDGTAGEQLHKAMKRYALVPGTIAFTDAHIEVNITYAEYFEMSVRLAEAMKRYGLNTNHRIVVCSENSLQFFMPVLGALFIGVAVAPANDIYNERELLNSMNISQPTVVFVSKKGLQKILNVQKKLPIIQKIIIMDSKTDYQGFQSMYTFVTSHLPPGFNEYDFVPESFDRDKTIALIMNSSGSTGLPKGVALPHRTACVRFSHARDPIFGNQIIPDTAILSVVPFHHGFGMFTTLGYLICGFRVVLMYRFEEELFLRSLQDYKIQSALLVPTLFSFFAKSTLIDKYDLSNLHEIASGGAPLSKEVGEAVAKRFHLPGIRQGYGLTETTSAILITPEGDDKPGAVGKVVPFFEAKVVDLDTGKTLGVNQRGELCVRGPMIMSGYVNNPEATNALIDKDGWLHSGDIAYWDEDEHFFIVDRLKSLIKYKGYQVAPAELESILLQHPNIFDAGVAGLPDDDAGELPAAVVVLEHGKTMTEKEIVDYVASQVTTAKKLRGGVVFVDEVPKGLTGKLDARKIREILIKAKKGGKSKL

Compound	composite z-score [1]	composite z-score [2]	composite z-score [3]	composite z-score [4]	composite z-score [5]	composite z-score [6]	z-score [7]	composite z-score [8]	composite z-score [9]	z-score [10]
COCCOC(=O)N1C(=O)[C@@]2(c3cc(C#CCNC(N)=O)ccc31)[C@H](c1ccc(O)cc1)N1[C@H](c3ccccc3)[C@H](c3ccccc3)OC(=O)[C@H]1[C@@H]2C(=O)N1CCN(c2ncccn2)CC1	1.22	1.2	0.634	0.865	0.902	0.671	-1.91	0.707	0.991	-0.391 (inactive)
NC(=O)N1C(=O)C2C(C1=O)C1C=C(CCCO)C2C(C2CC2)N1Cc1cccc(OC(F)(F)F)c1 (stereo not given)	0.589	0.469	-0.0719	0.948	0.173	-0.314	0.541	0.341	0.94	-1.4 (inactive)
C=CCOC(=O)[C@H]1[C@@H]2C(=O)O[C@@H](c3ccccc3)[C@@H](c3ccccc3)N2[C@@H](c2ccc(OCCOC(=O)[C@H]3C[C@H]4C(=O)N[C@@H](CCCCNC(C)=O)C(=O)N4[C@H]3c3cccc(OCCO)c3)cc2)[C@]12C(=O)Nc1ccc(I)cc12	1.3	1.15	0.439	0.808	1.3	1.68	-1.46	1.55	0.0811	-0.33 (inactive)
COCCOC(=O)N1C(=O)[C@@]2(c3cc(C#CCC(C(=O)OC)C(=O)OC)ccc31)[C@H](c1ccc(O)cc1)N1[C@H](c3ccccc3)[C@H](c3ccccc3)OC(=O)[C@H]1[C@@H]2C(=O)NC[C@H](O)c1ccccc1	0.135	1.19	0.933	0.8	1.11	-0.011	-0.236	0.222	1.03	1.04 (inactive)
COc1cc2c(cc1OC)CN(C(=O)[C@@H]1[C@H]3C(=O)O[C@H](c4ccccc4)[C@H](c4ccccc4)N3[C@H](c3ccc(O)cc3)[C@@]13C(=O)Nc1ccc(C#CCCO)cc13)CC2	0.388	0.989	0.584	0.876	1.11	1.24	-1.2	0.945	0.7	0.372 (inactive)
C=CCNC(=O)[C@@H]1[C@H]2C(=O)O[C@H](c3ccccc3)[C@H](c3ccccc3)N2[C@H](c2ccc(O)cc2)[C@@]12C(=O)N(C(=O)OCCOC)c1ccc(C#CCCO)cc12	1.45	0.779	0.863	0.389	1.19	1.25	0.703	0.531	0.862	-0.52 (inactive)
C=CCC(OC(C)=O)[C@@H]1[C@@H](N(Cc2ccc(-c3cccc(C(F)(F)F)c3)o2)C(=O)c2cccc3ccccc23)c2cc(OCCCO)ccc2N1C(=O)Cc1ccc(OC)cc1 (stereo not given in full)	-0.0466	-1.02	-0.104	-0.765	0.998	-0.0117	-0.465	0.229	0.0854	0.638 (inactive)
COc1cc(NN2C(C(O)c3ccc(I)cc3)C=CC3C(=O)N(c4ccccc4)C(=O)C32)cc(OC)c1OC (stereo not given)	2.4	1.24	0.522	0.993	1.2	0.562	0.235	0.52	1.39	-0.285 (inactive)
Cc1ccc(S[C@]2(C(=O)NC(C)C)CC(=O)N(Cc3ccccc3Cl)[C@@H]2c2ccc(CO)cc2)cc1	0.568	0.424	-0.092	0.54	-0.568	-1.27	-0.718	-1.56	0.762	-0.426 (inactive)
O=C1C2C=CC(C(O)C=Cc3ccc([N+](=O)[O-])cc3)N(Nc3ccccc3)C2C(=O)N1c1ccccc1 (stereo not given)	0.185	1.2	0.0142	1.02	1.24	0.0395	-0.0492	0.416	0.932	-1.65 (inactive)
CCOC(=O)C1=CC[C@@H](c2ccccc2)N(S(=O)(=O)c2ccc(C)cc2)[C@H]1c1cccc(OC)c1	0.741	1.15	-0.0106	0.669	0.76	0.356	1.96	-0.245	0.773	1.56 (inactive)
C=C[C@@H](C)[C@H](O)c1ccc(OCCO)cc1	0.0123	-0.535	-0.232	-1.82	-0.808	-0.994	0.41	-1.19	-0.858	-15.8 (active)
COc1cc2c(cc1O)C(c1cccs1)N(Cc1sc3ccccc3c1Cl)CC2 (stereo not given)	2.64	1.28	0.379	1.01	1.14	0.841	-0.702	0.72	1.19	-0.42 (inactive)
Cc1cccc([C@H]2C[C@H]3C(I)=C[C@@H]2C(=O)[C@]32CO2)c1	0.0509	-0.479	-0.446	-0.775	0.573	0.437	0.33	-0.118	-0.412	-0.303 (inactive)
COc1cc(C(O)C2C=CC3C(=O)N(Cc4ccccc4)C(=O)C3N2n2cnnc2)cc(OC)c1OC (stereo not given)	0.941	0.869	0.498	0.912	0.448	0.405	-0.417	-0.493	1.15	-2.17 (inactive)
O=C1N[C@@H](Cc2ccccc2)C(=O)N2[C@@H]1C[C@@H](C(=O)O)[C@H]2c1ccc(O)cc1	2.01	-0.219	-0.11	0.68	1.35	1.26	0.0945	1.58	0.828	-1.43 (inactive)
C=C(COC)/C(=C/C[C@H](OC(C)=O)c1cccc(OCCO)c1)c1cnc2ccccc2c1	0.18	1.02	-0.105	0.246	1.46	1.57	1.05	1.53	1.14	-1.06 (inactive)
CCOC(=O)C1=CC[C@@H](c2ccccc2)N(S(=O)(=O)c2ccc(C)cc2)[C@H]1C=Cc1ccccc1	0.906	0.943	0.289	-0.181	-0.28	-0.463	2.17	-0.584	0.152	1.45 (inactive)
CN(C)C(=O)[C@@]1(Cc2ccccc2)COC(c2ccc(OCCCO)cc2)=N1	0.468	0.672	0.292	0.414	-0.13	-0.0827	1.18	-1.51	0.298	-2.68 (inactive)
O=C(O)[C@@H]1C[C@@H]2C(=O)N3CCC[C@H]3C(=O)N2[C@@H]1c1cccc(OCCO)c1	3.41	1.31	2.47	0.977	1.41	1.4	0.729	1.7	1.69	-0.485 (inactive)
O=C1O[C@H](c2ccccc2)[C@H](c2ccccc2)N2[C@H]1[C@@H](C(=O)N1CCCCCCC1)[C@]1(C(=O)Nc3ccc(C#CC4(O)CCCCCC4)cc31)[C@H]2c1ccc(O)cc1	0.821	1.22	1.75	0.545	1.4	1.37	0.706	1.27	0.757	-0.0026 (inactive)
C=C(C)[C@@H]1CC=C(C(O)C2C=CC3C(=O)N(c4ccccc4)C(=O)C3N2Nc2ccc(C#N)cc2)CC1 (stereo not given in full)	0.526	1.26	0.423	0.999	1.25	0.13	-0.517	0.0839	1.32	-0.251 (inactive)
